In ChEMBL document CHEMBL3988442, “University of Dundee, Small-Polar-MMV Screening Library” (2021):
Hit rate of the full screen: of about 48,000 compounds, about 13,000 (27%) showed an effect of 50% or more. Some of the results follow.

These compounds were tested on Wolbachia pipientis (assay: Anti-Wolbachia Cell-Based Screen). Conditions: 5 µM.
Type: functional
Parameters: scale not given: in the data most compounds retested in dose-response had high values

SMILES | Percent Effect [%]
Cc1ccnc(C(NC(=O)c2oc(C)nc2C)C2CC2)n1 (stereo unspecified) | -17.11
CN(C)C[C@H]1OC[C@@H]2CCN(S(=O)(=O)c3ccccc3)C[C@@H]21.O=C(O)C(F)(F)F | -5.753
CCn1c(C)cc(C(=O)NCc2ccc(CS(C)(=O)=O)cc2)c1C | 4.177
COCCOCC(=O)N1CCC2(CCCN(C3CCOCC3)C2=O)C1 (stereo unspecified) | 121
c1ccc(C2CN(CCc3ccncc3)CCO2)cc1 (stereo unspecified) | 114.6
Cc1nnc(NC(=O)NCc2ccc(N3CCN(C)CC3)nc2)s1 | 5.046
CN(Cc1noc(C(C)(C)C)n1)C1CCCN(c2cccnn2)C1 (stereo unspecified) | 102.2
Cc1cccc(NC2CCN(C(=O)Nc3ccc(F)c(F)c3)CC2)n1 | 86.81
CC(=O)NCCC1CCCCN1S(=O)(=O)c1cccc(C#N)c1 (stereo unspecified) | -10.91
COCC[C@]1(O)CCN(C(=O)CCc2cnn(C)c2)C[C@H]1C | 4.52
O=C(O)C(F)(F)F.O=C([C@@H]1CC[C@@H]2[C@@H](CCN2CCOCc2ccccc2)O1)N1CCCC1 | -30.56
Cc1nc(N2CCC(C(O)c3nccn3C)CC2)c2nc(C)oc2n1 (stereo unspecified) | 6.999
COCCN(Cc1ccccc1)c1cc(C)ncn1 | -9.961
CC1(C(=O)N2CCN(c3ncccn3)CC2)CNCCO1 (stereo unspecified) | 48.6
Cc1ccc(C(=O)N2C[C@@H]3CN(c4ncccn4)C[C@@H]3C2)cn1 | 1.13
Cc1cnccc1CN(C)Cc1c[nH]nc1-c1ccc(F)cc1F | -6.627
CN(C)C(=O)N1CCc2c(COCC3CC3)cncc2C1 | -21.89
CCC(CC)C(CNC(=O)Nc1cnn(CCOC)c1)N(C)C (stereo unspecified) | -1.824
O=C(NC1CCCCC1)N1CCC(N2Cc3ncccc3C2=O)CC1 | 2.597
CC(C)COCC(NC(=O)c1cccnc1)c1ccco1 (stereo unspecified) | -0.4808
Cn1ccnc1C(O)(CCNCc1ccc(Cl)o1)C(F)(F)F (stereo unspecified) | -7.652
Cc1ccccc1C(=O)NC[C@@H]1CCN(C(=O)CN2CCCC2)C[C@H]1O | 2.188

SMILES | Percent Effect [%]
O=C(CC1CC1)N1CCCC2(CCC(=O)N2CC2CC2)CC1 (stereo unspecified) | 113.9
Cc1ccc(CN2CCn3cc(CN4CCN(C)CC4)nc3C2)cc1.O=C(O)C(F)(F)F.O=C(O)C(F)(F)F.O=C(O)C(F)(F)F | 108
CN(C)C(=O)c1ccc(-c2cscn2)cc1 | -9.809
COC(=O)CN1CCN(c2cccc(C)c2)CC1 | -56.86
COc1ccccc1OC1(C(=O)O)CCN(c2ncnc(C)c2C)CC1 | -46.26
COCCN1C(=O)CCC12CCCN(c1ncc(F)cn1)CC2 (stereo unspecified) | -9.893
CCCN1CCC(c2nc3ccc(-c4ccncc4)cn3n2)CC1.O=C(O)C(F)(F)F.O=C(O)C(F)(F)F | 100.7
Cn1cnnc1CNC(=O)CCCOc1ccccc1Cl | 2.629
CC(=O)N(Cc1ncc(C(C)C)o1)C1CCN(Cc2ncc[nH]2)C1 (stereo unspecified) | 11.04
CS(=O)(=O)CCNC(=O)Nc1sc2ccccc2c1Cl | -6.956
COc1cccc2c1OCC(NC(=O)NCCc1ccccn1)C2 (stereo unspecified) | 120.5
Cl.Cl.Cn1cc(C(=O)NCc2cncc3c2CCN(CC2CC2)C3)cn1 | 108.8
CC(NC(=O)NCCCn1cncn1)c1ccc2c(c1)OCCO2 (stereo unspecified) | 5.809
Cn1nc(Cn2cccc2)c2c1CN(Cc1ccoc1)C2.O=C(O)C(F)(F)F | -1.566
C[C@H](C(=O)N1Cc2ccccc2CC2(CCCN2C)C1)c1ccccc1 (stereo partly specified) | 111.3
CCN(C)S(=O)(=O)c1ccc(Cl)cc1C#N | -3.723
CCC[C@H]1CN(Cc2ccc3c(c2)OCCO3)C[C@@H]1NC(=O)COC | -19.75
O=C(NCCN1CCCCC1)c1nc(-c2ccc3cc[nH]c3c2)no1 | 1.073
NC(=O)c1cc2c(nc1N1C[C@H]3OC(=O)N(C4CCCC4)[C@H]3C1)CCC2 | 94.23
CCCc1nnc(N2CCC(N3CCCC3)CC2)o1 | 13.58
O=C(NCC(F)(F)F)c1nnn(-c2ccccc2)c1C(F)(F)F | -4.958
COCCO[C@H]1CCN(C(=O)c2cnccn2)[C@H]1Cc1ccncc1 | -26.79

SMILES | Percent Effect [%]
O=C(c1ccccc1)N1Cc2nccn2CC(Cn2ncccc2=O)C1 (stereo unspecified) | 106.9
OC(CNCCn1cccn1)COc1ccc(Br)cc1 (stereo unspecified) | 2.37
CN(C)CCNC(=O)Nc1cccc(C[S+]([O-])Cc2ccccc2)c1 (stereo unspecified) | -3.662
Cc1occc1C(=O)N1CCC2(CCCN(c3ncc(F)cn3)C2)C1.O=C(O)C(F)(F)F (stereo unspecified) | 116.2
CN(C)CCNC(=O)Cc1cccc(I)c1 | 13.6
Cc1cncnc1C1CCN(CC2CC2)CC1 | 99.03
COCCN1C(=O)C[C@@H]2[C@H]1CCN2C(=O)COc1ccccc1 | -17.47
CCc1nc2n(n1)CCCC2NC(=O)Nc1cccc(F)c1F (stereo unspecified) | -21.46
Cn1cc(-c2ccnc(NCC3CC3)n2)cn1 | -5.433
CC(C)COC(C)C(=O)N1CCCC1 (stereo unspecified) | -7.961
CCOCCN1CCN(Cc2nc(C3CC3)no2)CC1CC (stereo unspecified) | -17.64
Cc1cc(C(=O)N2C[C@H]3CCC[C@@]3(CO)C2)c2ccc(F)cc2n1 | -33.96
CS(=O)(=O)NC1CCN(C(=O)c2ccc(Br)cc2)C1 (stereo unspecified) | 2.662
O=C(C1CCC1)N1CCc2[nH]cnc2C12CCN(C1CCOCC1)CC2 | 2.513
c1ccc(-c2nc(CN3CCOC(Cn4cccn4)C3)cs2)cc1 (stereo unspecified) | -16.04
CCOc1cc(=O)n2c(c1C(=O)OCc1ccc(OC)cc1)CCCC2 | 91.51
COc1ccc(CNC(=O)CCSCc2csc(C)n2)cn1 | 99.67
COCCN1Cc2ccnn2CC(COCc2cccnc2)C1 (stereo unspecified) | -11.51
CC(C)N1CCC(CC(=O)NC[C@H]2CCc3ccccc3O2)CC1 | 10.1
CCc1nc(CN2CCN(C(=O)c3cc(C)nn3C)CC2)cs1 | -4.839
CC(=O)N1CC2C[C@]2(NC(=O)c2ccco2)C1 (stereo partly specified) | -12.88
CN1CC2(CCN(Cc3ccoc3)CC2)COc2ccccc2S1(=O)=O.O=C(O)C(F)(F)F | 1.89

SMILES | Percent Effect [%]
CCOCCN1CCN(Cc2nnc(C3CC3)o2)CC1 | -12.93
Cc1nc(C)n(CC2CCCCN2CCS(C)(=O)=O)n1 (stereo unspecified) | -3.909
Cc1cc(F)ccc1-n1cc(O)c(C(=O)NCC[S+](C)[O-])n1 (stereo unspecified) | 102.5
NC(=O)c1cc(-n2cc(-c3cccc(C(=O)O)c3)cn2)cs1 | -1.419
COc1cccc(-c2cc(NCc3cscn3)n(C)n2)c1 | -6.796
CC(C)c1nc2n(n1)CC(NCc1nc(-c3ccccn3)no1)CC2 (stereo unspecified) | 1.998
CSCCC(O)C(=O)N1CCCN(Cc2ccc(F)cc2)CC1 (stereo unspecified) | 20.52
Cc1ccc(-c2noc(CN3CC(n4cc(C)cn4)C3)n2)cc1 | 109
CCC(CO)N(Cc1ccco1)C(=O)c1ccccc1NC (stereo unspecified) | -1.044
CN(C)C(=O)COC1COC2(CCN(c3ncccn3)CC2)C1 (stereo unspecified) | 5.74
CNC(=O)COC1COC2(CCN(Cc3cccnc3)CC2)C1.O=C(O)C(F)(F)F (stereo unspecified) | 120
CC(C)C(=O)Nc1cc(C(=O)NC2CC(C)(C)NC(C)(C)C2)nn1C | -26.3
COCCN1C(=O)CCC12CCN(C(=O)CNC(C)=O)CC2 | 102.7
O=C(O)c1nc(SCc2ccccc2)ncc1Br | 220.2
CCC(CN1CCN(C)CC1)NC(=O)C1(c2cccc(F)c2)CC1.O=C(O)CC(O)(CC(=O)O)C(=O)O (stereo unspecified) | 126
Cc1ccsc1CNc1cc(N2CCCC2CO)ncn1 (stereo unspecified) | 12.33
Fc1ccc2[nH]c(C3CCCN3CCc3ccccn3)nc2c1 (stereo unspecified) | 17.03
CCOCc1ccc(NCc2cnc(N3CCN(C)CC3)nc2)cc1 | 18.94
O=C(NC(C(=O)Nc1cc[nH]n1)c1ccccc1)C1CCC1 (stereo unspecified) | -26.62
CC(=O)N(Cc1ncc(C)o1)C1CCN(Cc2cc(C)on2)C1 (stereo unspecified) | 118.6
